# Assay results published in the supplement of paper PMC6522484.
# ± gives the standard deviation of the averaged measurements.
# How the values were obtained:
# DLD1 [1] = assay: cell viability (CellTiter-Glo) relative to plate median (fraction of plate median); higher = more viable cells; settings: 5 µM; treatment time 24 h; reporter: 7TFP
# Summary of the method: (§1)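 Signals from firefly luciferase or CellTiterGlo readouts were normalised well by well to the plate median using webcellHTS2, additively and with no log transformation. They came from colorectal cancer cell lines stably holding lentiviral TCF/Wnt firefly luciferase reporters (7TFP or TCF4/Wnt), treated with library compounds at a final 5 µM for 24 h. The mean of two independent replicates is given.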
# HCT116 = assay: as above; settings: 5 µM; treatment time 24 h; reporter: TCF4/Wnt
# Summary of the method: as §1
# SW480 [2] = assay: as above; settings: 5 µM; treatment time 24 h; reporter: 7TFP
# Summary of the method: as §1
# DLD1 [3] = assay: TCF/Wnt firefly luciferase reporter signal relative to plate median (fraction of plate median); higher = higher Wnt reporter signal; settings: 5 µM; treatment time 24 h; reporter: 7TFP
# Summary of the method: as §1
# SW480 [4] = assay: as above; settings: 5 µM; treatment time 24 h; reporter: 7TFP
# Summary of the method: as §1
Structure (SMILES),cell viability (DLD1 [1]),cell viability (HCT116),cell viability (SW480 [2]),TCF/Wnt firefly luciferase reporter signal (DLD1 [3]),TCF/Wnt firefly luciferase reporter signal (SW480 [4])
CC1(C)O[C@H]2CC(=O)OC[C@]23[C@H]2CC[C@@]4(C)[C@H](c5ccoc5)OC(=O)[C@H]5O[C@]54[C@]2(C)C(=O)C[C@@H]13,1.01 ± 0.045,1.07 ± 0.064,1.05 ± 0.05,0.944 ± 0.03,0.98 ± 0.099
O=C(O)P(=O)(O)O,1.06 ± 0.028,0.965 ± 0.05,1 ± 0.011,0.834 ± 0.0092,0.944 ± 0.031
CC(C)C[C@H](NC(=O)[C@@H]1CCCN1)C(=O)N1CCNC(=O)C1=O [Prolyl-leucyl-diketopiperazine],1.02 ± 0.035,0.993 ± 0.011,0.984 ± 0.0042,1.04 ± 0.13,1.025 ± 0.0071
CN(C)CCOC(c1ccccc1)c1ccccc1.Cn1c(=O)c2[nH]c(Cl)nc2n(C)c1=O,0.909 ± 0.025,1.04 ± 0.1,0.927 ± 0.022,1.14 ± 0.13,1.12 ± 0.021
O=C(CCCN1CCC(O)(c2ccc(Cl)cc2)CC1)c1ccc(F)cc1,1 ± 0.021,1.075 ± 0.0071,0.995 ± 0.078,1.08 ± 0.035,1.05 ± 0.064
O=c1[nH]cnc2c1ncn2[C@@H]1O[C@H](CO)[C@@H](O)[C@H]1O,1.09 ± 0.085,1.05,0.976 ± 0.028,0.975 ± 0.093,0.969 ± 0.1
C1CCN2C[C@@H]3C[C@@H](CN4CCCC[C@@H]34)[C@H]2C1,1.08 ± 0.12,1.04 ± 0.021,1.05 ± 0.021,1.16,0.948 ± 0.053
C[C@H]1O[C@H](O[C@H]2[C@H](O)[C@@H](O)[C@@H](O[C@H]3[C@H](O)[C@@H](O)C(O)O[C@@H]3CO)O[C@@H]2CO)[C@H](O)[C@@H](O)[C@@H]1N[C@H]1C=C(CO)[C@@H](O)[C@H](O)[C@H]1O (stereo not given in full),1.01 ± 0.034,0.96 ± 0.057,0.988 ± 0.012,1.06,1.02 ± 0.014
"COc1ccc2c(c1)[C@@]1(C)CC[C@@H](O)C[C@@H]1CC2 [12-METHOXY-4,4-BISNOR-5alpha-8,11,13-PODOCARPATRIEN-3-OL]",1.02 ± 0.014,1.1 ± 0.13,0.984 ± 0.037,1.03 ± 0.11,0.937 ± 0.021
Nc1nc(=O)c2c([nH]1)NCC(CNc1ccc(C(=O)N[C@@H](CCC(=O)O)C(=O)O)cc1)N2C=O (stereo not given in full),1 ± 0.085,1.03,1.01 ± 0.019,1.02 ± 0.12,1.01 ± 0.028
O=C(Nc1ccc([N+](=O)[O-])cc1Cl)c1cc(Cl)ccc1O,0.764 ± 0.05,0.614 ± 0.13,0.779 ± 0.3,0.92 ± 0.064,0.964 ± 0.22
N[C@@H](C=O)[C@@H](O[C@@H]1O[C@H](C(=O)O)[C@@H](O)[C@H](O)[C@H]1O)[C@@H](O)[C@H](O)CO,1.02,1.14 ± 0.22,1 ± 0.054,0.939 ± 0.029,1 ± 0.078
Cn1cnc2c1c(=O)[nH]c(=O)n2C,1.04 ± 0.028,1.16 ± 0.092,1.03 ± 0.035,1.17,1.09 ± 0.028
O=C(O)c1ccccc1Nc1cccc(C(F)(F)F)c1,0.967 ± 0.0099,0.934 ± 0.042,0.95 ± 0.011,0.96 ± 0.057,1.07 ± 0.064
CC(C)NCC(O)c1ccc(O)c(O)c1 (stereo not given),0.963 ± 0.11,1.04 ± 0.074,0.999 ± 0.016,1.02 ± 0.08,1.1 ± 0.042
CC1(C)C(=O)[C@H]2C[C@]3(O)C4=CC(=O)O[C@@H](c5ccoc5)[C@@]4(C)CCC3[C@](C)(C2=O)[C@H]1CC(=O)O (stereo not given in full),1.085 ± 0.0071,1.1 ± 0.064,1.05 ± 0.028,1.11 ± 0.099,0.972 ± 0.083
CCOC(=O)[C@H](CCc1ccccc1)N[C@@H](C)C(=O)N1[C@H](C(=O)O)C[C@@H]2CCC[C@@H]21,1.11 ± 0.17,1.08 ± 0.014,1.1 ± 0.042,1.06 ± 0.035,1.06 ± 0.1
CC1(C)C(O[C@@H]2OC[C@@H](O)[C@H](O)[C@H]2O)CC[C@]23CC24CC[C@]2(C)[C@@H]([C@@]5(C)CC[C@@H](C(C)(C)O)O5)[C@H](O)C[C@@]2(C)C4C[C@@H](O[C@@H]2O[C@H](CO)[C@@H](O)[C@H](O)[C@H]2O)C13 (stereo not given in full),0.987 ± 0.033,0.961 ± 0.016,0.9815 ± 0.0064,1 ± 0.011,1.075 ± 0.0071
OC(CCN1CCCC1)(c1ccccc1)C1CCCCC1 (stereo not given),1.03,1.01 ± 0.043,1.03 ± 0.054,1.12 ± 0.15,0.981 ± 0.017
"CC(C(=O)O)[C@H]1CCC2C3CC=C4C[C@@H](O)CC[C@]4(C)C3CC[C@@]21C (stereo partly drawn) [3beta-HYDROXY-23,24-BISNORCHOL-5-ENIC ACID]",1.09 ± 0.057,1.05 ± 0.071,0.999 ± 0.016,1.01 ± 0.021,1.09 ± 0.028
CCCCCCCCCCCCC[N+](C)(C)Cc1ccccc1,0.848 ± 0.095,0.743 ± 0.028,0.96 ± 0.057,0.725 ± 0.15,0.562 ± 0.074
COc1cc(OC)c(-c2c(OC)cc(OC)cc2OC)c(OC)c1,1.015 ± 0.0071,0.953 ± 0.14,1.02 ± 0.014,0.926 ± 0.018,1.01
Nc1nc2c(ncn2[C@H]2C[C@H](O)[C@@H](CO)O2)c(=O)[nH]1 [Desoxyguanosin],1 ± 0.013,1.01 ± 0.11,1.004 ± 0.0078,0.989 ± 0.016,0.997 ± 0.018
COc1cc(-c2cc(=O)c3c(O)c(OC)c(OC)c(OC)c3o2)cc(OC)c1OC,0.948 ± 0.073,1.06 ± 0.098,0.956 ± 0.02,1.02 ± 0.028,0.936 ± 0.021
CN[C@H]1CC[C@@H](c2ccc(Cl)c(Cl)c2)c2ccccc21,0.713 ± 0.26,0.386 ± 0.052,0.934 ± 0.22,0.796 ± 0.23,0.675 ± 0.15
CC(=O)O[C@H]1C[C@@H](OC(C)=O)C(C)(C)C2C[C@@H](O)[C@]3(C)C(CC[C@@]4(C)[C@H](c5ccoc5)OC(=O)[C@H]5O[C@]543)[C@]21C (stereo not given in full),1.04 ± 0.042,1.06 ± 0.014,1.01 ± 0.073,0.977 ± 0.033,1.02 ± 0.061
COc1ccc(-c2coc3cc(O)ccc3c2=O)c(OC)c1O,1.01 ± 0.021,1.03 ± 0.063,0.966 ± 0.076,0.852 ± 0.047,0.975 ± 0.025
